Test [1] is described as follows: SU-DIPG-VI glioma cell viability, MIPE4.0 library, CellTiter-Glo luminescence, qHTS (AID 1347066; cut-off not given, nearly all actives have AC50 up to about 30 µM;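 note: cells exposed to compound for 48 hours before readout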). The following applies: CellTiter-Glo ATP luminescence. Background: ATP-based viability assays read luminescence as a measure of living cells.
Test [2] in a line: JHH-DIPG-1 glioma cell viability, MIPE5.0 library, CellTiter-Glo luminescence, qHTS (AID 1347067; cut-off not given, nearly all actives have AC50 up to about 26 µM;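 note: cells exposed to compound for 48 hours before readout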). As to conditions: JHH-DIPG-1 glioma viability, CellTiter-Glo ATP luminescence.
Test [3] in a line: modifiers of HSF1 nuclear foci, imaging, Selleck Cancer Library (AID 1347162; in the data active = plate-normalised HSF1 focus index below about 0.46). The following applies: human cells, at 10 µM; SSMD: measured here: HSF1 foci SSMD mean; cell count: measured here: cell number; plate-normalised HSF1 focus index: stronger effect = lower value.
The nature of test [4]: phospholipid biosynthesis inhibitors in animal cells, primary screen, cell-based, LOPAC library, screen 4 (AID 1347384; call rule not given here). The following applies: phospholipid biosynthesis inhibition screen, at 10 µM.
A short description of test [5]: survival rescue of mitochondrial mutant cells in low glucose, primary screen, MELAS cybrids, Rieske KO mouse fibroblasts, CellTiter-Glo (AID 1508586;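 active = mean z-score across replicates of 1.96 or higher in either the MELAS or the Rieske mutant cell line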;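 note: z relative to plate mean and SD of compound and empty wells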).
A short description of test [6]: ovarian cancer cell viability with rucaparib, profiling panel, oncology-focused library, rucaparib conditional (AID 1508598). The following applies: patient-derived ovarian cancer cells, CellTiter-Glo viability, 144 h, stronger effect = lower value.
The target of test [7] is NAD(+) hydrolase SARM1 (Homo sapiens) (UniProt Q6SZW1). Nature of the test: SARM1 TIR NADase inhibitors, cell lysate, NAD-Glo luminescence (AID 1508614;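 active = compound whose remaining NAD level is above about 45 nM, limit read from the data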;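 note: higher remaining NAD means stronger inhibition of SARM1 NADase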). As to conditions: SAM-TIR HEK293T lysate NADase, at 1 µM, stronger effect = higher value.
Sequence of NAD(+) hydrolase SARM1 (Homo sapiens) (Q6SZW1 whole entry, looked up): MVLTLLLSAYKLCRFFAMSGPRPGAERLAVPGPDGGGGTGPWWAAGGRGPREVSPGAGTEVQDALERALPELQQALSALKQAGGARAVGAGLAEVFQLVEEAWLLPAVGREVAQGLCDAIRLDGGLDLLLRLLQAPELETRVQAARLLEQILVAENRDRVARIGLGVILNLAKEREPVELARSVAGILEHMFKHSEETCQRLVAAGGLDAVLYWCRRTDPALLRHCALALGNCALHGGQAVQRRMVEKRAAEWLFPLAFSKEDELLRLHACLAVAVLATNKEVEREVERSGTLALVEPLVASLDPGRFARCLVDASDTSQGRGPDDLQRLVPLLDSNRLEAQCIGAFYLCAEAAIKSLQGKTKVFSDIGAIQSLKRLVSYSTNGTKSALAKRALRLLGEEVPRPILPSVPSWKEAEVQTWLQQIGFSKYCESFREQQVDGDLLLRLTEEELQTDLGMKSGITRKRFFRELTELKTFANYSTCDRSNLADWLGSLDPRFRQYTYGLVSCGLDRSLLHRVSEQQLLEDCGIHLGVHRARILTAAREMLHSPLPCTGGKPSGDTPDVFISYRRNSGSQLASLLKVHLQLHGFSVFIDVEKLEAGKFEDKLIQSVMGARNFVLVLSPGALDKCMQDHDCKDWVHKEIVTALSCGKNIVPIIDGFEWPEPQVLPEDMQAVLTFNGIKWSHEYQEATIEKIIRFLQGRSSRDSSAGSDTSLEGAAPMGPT
Test [8] is described as follows: viability rescue of complex I mutant cybrids, primary screen, cell-based, galactose medium, ATP luminescence (AID 1645843;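 active = z-score of at least 1.8 in each of two replicates, scored against plate mean and spread of sample wells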;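 note: positive z means more ATP and so rescue of galactose-driven cybrid death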). The following applies: complex I mutant cybrid cells, 72 h, stronger effect = higher value.
The nature of test [9]: sensitizers of A549 cells to miR-34 induction, primary screen, imaging, A549 dox-inducible miR-34, nuclei and caspase counts (AID 1347080;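 active = compounds whose cell count with miR-34 switched on is under 0.7 times the count with it off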). As to conditions: A549 miR-34 inducible, Hoechst nuclei count, 48 h; stronger effect = lower value; cell number ratio, induced over uninduced.
Test [10] has as its target Mitogen-activated protein kinase 7 (Homo sapiens) (UniProt Q13164). As to the kind of experiment: ERK5 transactivation activators in reporter cells, primary screen, cell-based, HTS (AID 1508626;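 active = luciferase signal above three times the same-plate solvent-only control wells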;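 note: luciferase driven by Gal4-ERK5 fusion binding five Gal4 sites before minimal TATA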). The following applies: HeLa Gal4-ERK5 transactivation, 18 h, at 5 µM, stronger effect = higher value.
Where [11] appears, read: MELAS cybrid survival, CellTiter-Glo 48 h, stronger effect = higher value.
The mark [12] stands for this setting: Rieske KO mouse fibroblast survival, CellTiter-Glo 72 h.

Molecules are shown by their SMILES. “And” between values parts separate entries of the source, which are not always exact repeats. Equal values may be shown once. Results filed as inconclusive are left out. The source made the active and inactive calls.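 Rule for the calls, unless noted: active = normalized viability below 100% at a tested concentration; inactive = the rest.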

Sequence of Mitogen-activated protein kinase 7 (Homo sapiens) (Q13164 whole entry, looked up, the tested form may be a part): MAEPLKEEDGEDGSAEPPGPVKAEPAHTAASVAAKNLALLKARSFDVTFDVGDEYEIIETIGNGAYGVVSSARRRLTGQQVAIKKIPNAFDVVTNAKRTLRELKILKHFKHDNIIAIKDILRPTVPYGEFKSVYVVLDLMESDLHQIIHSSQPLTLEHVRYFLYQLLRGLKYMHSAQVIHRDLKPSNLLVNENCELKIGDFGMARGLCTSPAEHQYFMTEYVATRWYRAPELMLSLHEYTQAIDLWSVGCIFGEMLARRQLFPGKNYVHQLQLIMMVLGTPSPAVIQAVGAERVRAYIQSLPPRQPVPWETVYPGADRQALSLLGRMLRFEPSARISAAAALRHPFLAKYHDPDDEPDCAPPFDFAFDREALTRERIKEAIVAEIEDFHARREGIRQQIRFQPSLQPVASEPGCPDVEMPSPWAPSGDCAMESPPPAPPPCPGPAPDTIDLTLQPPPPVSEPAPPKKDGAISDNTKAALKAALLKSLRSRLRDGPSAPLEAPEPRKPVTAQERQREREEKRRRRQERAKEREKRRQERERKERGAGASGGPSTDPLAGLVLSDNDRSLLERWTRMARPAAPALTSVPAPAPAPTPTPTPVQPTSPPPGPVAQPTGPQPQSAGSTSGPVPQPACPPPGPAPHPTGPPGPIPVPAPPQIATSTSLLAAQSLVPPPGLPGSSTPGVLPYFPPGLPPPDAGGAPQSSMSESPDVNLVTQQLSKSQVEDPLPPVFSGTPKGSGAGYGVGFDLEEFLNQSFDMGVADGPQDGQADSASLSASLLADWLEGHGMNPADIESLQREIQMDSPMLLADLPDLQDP

Turning to `CC[C@@]1(O)C(=O)OCc2c1cc1n(c2=O)Cc2cc3c(CN(C)C)c(O)ccc3nc2-1`, the result in test [1] and in test [4] was inactive. Besides, the half-maximal activity concentration (AC50) (usually the concentration at which the activity in the assay is half-maximal) in test [2] is 4.17 µM (active). The compound also had an SSMD in test [3] of -8.15. In test [3], this compound showed a cell count of 6870. Further, in [3], the plate-normalised HSF1 focus index was 0.582 (inactive). Moreover, the z-score in [5] (setting [11]) was -0.568 (inactive) and -2.28 (inactive) and -2.25 (inactive); in [5] (setting [12]) it was 0.849 and -0.703 and -1.06; in [8] it was -1.13 (inactive) and -1.87 (inactive) and -2.38 (inactive). In addition, the viability (as a rule, a read-out of living cells in per cent, often relative to untreated cells) in [6] (at 0.000305 µM, OCI-C5x cells, with rucaparib 10 µM, 100% = cells with rucaparib alone) is 104% (inactive); in [6] (at 0.000305 µM, OCI-C5x cells, without rucaparib), 104% (inactive); in test [6] (at 0.000305 µM, OCI-P5x cells, with rucaparib 20 µM, 100% = cells with rucaparib alone), 94.2% (active); in test [6] (at 0.000305 µM, OCI-P5x cells, without rucaparib) it was 107% (inactive); in [6] (at 0.00122 µM, OCI-C5x cells, with rucaparib 10 µM, 100% = cells with rucaparib alone), 89.3% (active); in [6] (at 0.00122 µM, OCI-C5x cells, without rucaparib), 92.9% (active). Also, the viability in test [6] (at 0.00122 µM, OCI-P5x cells, with rucaparib 20 µM, 100% = cells with rucaparib alone) was 83.1% (active); in [6] (at 0.00122 µM, OCI-P5x cells, without rucaparib), 79.7% (active); in [6] (at 0.00488 µM, OCI-C5x cells, with rucaparib 10 µM, 100% = cells with rucaparib alone), 83.9% (active); in test [6] (at 0.00488 µM, OCI-C5x cells, without rucaparib) it was 62.6% (active); in test [6] (at 0.00488 µM, OCI-P5x cells, with rucaparib 20 µM, 100% = cells with rucaparib alone), 64.6% (active); in test [6] (at 0.00488 µM, OCI-P5x cells, without rucaparib) it was 49.2% (active). Besides, the viability was 61.6% (active) in [6] (at 0.0195 µM, OCI-C5x cells, with rucaparib 10 µM, 100% = cells with rucaparib alone); 46.1% (active) in test [6] (at 0.0195 µM, OCI-C5x cells, without rucaparib); 51.1% (active) in test [6] (at 0.0195 µM, OCI-P5x cells, with rucaparib 20 µM, 100% = cells with rucaparib alone); 31.5% (active) in test [6] (at 0.0195 µM, OCI-P5x cells, without rucaparib); 43.7% (active) in test [6] (at 0.0781 µM, OCI-C5x cells, with rucaparib 10 µM, 100% = cells with rucaparib alone); 22.5% (active) in [6] (at 0.0781 µM, OCI-C5x cells, without rucaparib). Further, the viability is 31.5% (active) in test [6] (at 0.0781 µM, OCI-P5x cells, with rucaparib 20 µM, 100% = cells with rucaparib alone); 11.7% (active) in test [6] (at 0.0781 µM, OCI-P5x cells, without rucaparib); 31% (active) in test [6] (at 0.313 µM, OCI-C5x cells, with rucaparib 10 µM, 100% = cells with rucaparib alone); 10.3% (active) in [6] (at 0.313 µM, OCI-C5x cells, without rucaparib); 10.6% (active) in test [6] (at 0.313 µM, OCI-P5x cells, with rucaparib 20 µM, 100% = cells with rucaparib alone); 4.1% (active) in test [6] (at 0.313 µM, OCI-P5x cells, without rucaparib). Moreover, the viability in test [6] (at 1.25 µM, OCI-C5x cells, with rucaparib 10 µM, 100% = cells with rucaparib alone) was 11.2% (active); in test [6] (at 1.25 µM, OCI-C5x cells, without rucaparib), 7.82% (active); in [6] (at 1.25 µM, OCI-P5x cells, with rucaparib 20 µM, 100% = cells with rucaparib alone), 3.74% (active); in test [6] (at 1.25 µM, OCI-P5x cells, without rucaparib) it was 1.56% (active); in [6] (at 5 µM, OCI-C5x cells, with rucaparib 10 µM, 100% = cells with rucaparib alone) it was 4.91% (active); in test [6] (at 5 µM, OCI-C5x cells, without rucaparib), 4% (active). Further, the viability in test [6] (at 5 µM, OCI-P5x cells, with rucaparib 20 µM, 100% = cells with rucaparib alone) was 5.99% (active); in test [6] (at 5 µM, OCI-P5x cells, without rucaparib), 4.13% (active). The remaining NAD in [7] is 10 nM (inactive).

As for `COc1cc(NS(=O)(=O)c2ccc(N)cc2)nc(OC)n1`, in test [1], the outcome was inactive. The fold change in test [9] is 0.911 (inactive) and 0.916 (inactive) and 0.961 (inactive). Besides, the z-score in test [5] (setting [11]) is -0.175 (inactive) and 0.0464 (inactive) and -0.547 (inactive); in [5] (setting [12]) it was 0.68 and -0.334 and -1.37; in [8], -0.135 (inactive). Further, in test [7], the remaining NAD is 10 nM (inactive). Also, the luciferase signal in [10] is 48 AU (inactive).

Consider `CC(C)NCC(O)COc1ccc(COCCOC(C)C)cc1` (stereo unspecified), for which the outcome in test [1] and in test [4] was inactive. For the same compound, the z-score in test [5] (setting [11]) was -0.423 (inactive) and -0.586 (inactive); in [5] (setting [12]) it was 0.385 and -0.329; in [8] it was 0.495 (inactive) and 0.79 (inactive) and 0.73 (inactive). Further, the remaining NAD in test [7] is 10 nM (inactive). The luciferase signal in test [10] is 84 AU (inactive).

The record behind these values is PubChem BioAssay.
